# Legend:
# Assay in all cases: DAPPL (digital affinity profiling via proximity ligation, sequencing); 10 mM Tris-HCl pH 7.5, 50 mM NaCl, 1 mM DTT, 4% glycerol, room temperature, 30 min; GST-TFs on glutathione beads, 16-mer random dsDNA library, 0.1% formaldehyde crosslink after washing; high values mean tight binding
# [1] = molecular target: T1, FLI1 (Homo sapiens, UniProt Q01543 1-452); settings: protein: recombinant; tags: N-terminal GST; dsDNA, one strand shown
# T1 sequence: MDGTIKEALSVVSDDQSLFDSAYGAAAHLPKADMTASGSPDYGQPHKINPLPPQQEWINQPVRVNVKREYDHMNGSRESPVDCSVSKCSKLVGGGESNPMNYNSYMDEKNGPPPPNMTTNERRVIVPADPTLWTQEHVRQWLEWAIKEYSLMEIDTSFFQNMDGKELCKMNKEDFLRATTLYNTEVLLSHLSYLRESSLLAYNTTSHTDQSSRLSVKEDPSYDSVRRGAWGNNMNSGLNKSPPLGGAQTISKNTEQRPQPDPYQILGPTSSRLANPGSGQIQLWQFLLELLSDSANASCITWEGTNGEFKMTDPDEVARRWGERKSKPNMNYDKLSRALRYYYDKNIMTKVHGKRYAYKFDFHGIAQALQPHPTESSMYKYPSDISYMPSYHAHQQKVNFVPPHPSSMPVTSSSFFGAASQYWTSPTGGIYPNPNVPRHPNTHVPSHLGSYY
# Procedure, shortened: (§1)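 Binding signal is defined as a hexamer's read frequency for one factor over its frequency for the tag-only sample. To obtain reads, GST-fused human transcription factors were expressed in yeast, captured on glutathione beads, barcoded with DNA and pooled with that sample. Pools met 200 nmole of a 16-mer random double-stranded DNA library in Tris/NaCl/DTT/glycerol buffer for 30 min at room temperature before washing, 0.1% formaldehyde crosslinking, proximity ligation (BsaI/T4 ligase, 1 h, 37 °C), PCR and Illumina NextSeq500 sequencing.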
# [2] = molecular target: T2, ELK1 (Homo sapiens, UniProt P19419 1-428); settings: protein: recombinant; tags: N-terminal GST; dsDNA, one strand shown
# T2 sequence: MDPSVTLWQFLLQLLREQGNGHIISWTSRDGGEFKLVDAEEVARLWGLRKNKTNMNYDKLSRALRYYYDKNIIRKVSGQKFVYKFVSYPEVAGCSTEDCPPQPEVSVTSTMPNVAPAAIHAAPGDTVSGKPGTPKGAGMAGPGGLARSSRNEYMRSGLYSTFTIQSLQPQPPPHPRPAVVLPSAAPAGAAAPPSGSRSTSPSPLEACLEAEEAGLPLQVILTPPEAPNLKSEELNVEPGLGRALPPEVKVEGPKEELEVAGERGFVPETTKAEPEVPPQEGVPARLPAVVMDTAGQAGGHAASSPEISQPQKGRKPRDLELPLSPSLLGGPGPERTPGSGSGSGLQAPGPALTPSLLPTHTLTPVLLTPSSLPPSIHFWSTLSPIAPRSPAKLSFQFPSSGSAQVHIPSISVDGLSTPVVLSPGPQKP
# Procedure, shortened: as §1
# [3] = molecular target: T3, GABPA (Homo sapiens, UniProt Q06546 1-454); settings: protein: recombinant; tags: N-terminal GST; dsDNA, one strand shown
# T3 sequence: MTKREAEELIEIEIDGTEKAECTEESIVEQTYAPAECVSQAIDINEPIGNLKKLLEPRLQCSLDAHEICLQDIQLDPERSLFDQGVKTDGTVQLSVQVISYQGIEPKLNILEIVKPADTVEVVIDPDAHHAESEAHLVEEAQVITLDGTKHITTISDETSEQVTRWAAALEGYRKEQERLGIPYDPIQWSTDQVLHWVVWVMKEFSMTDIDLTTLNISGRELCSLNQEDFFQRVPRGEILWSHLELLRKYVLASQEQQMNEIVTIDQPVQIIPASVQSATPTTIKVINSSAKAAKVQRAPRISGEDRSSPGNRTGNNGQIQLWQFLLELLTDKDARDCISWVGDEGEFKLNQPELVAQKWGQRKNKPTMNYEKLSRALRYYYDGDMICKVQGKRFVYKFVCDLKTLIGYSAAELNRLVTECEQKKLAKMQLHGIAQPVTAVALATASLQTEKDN
# Procedure, shortened: as §1
# [4] = molecular target: T4, ERG (Homo sapiens, UniProt P11308 1-479); settings: protein: recombinant; tags: N-terminal GST; dsDNA, one strand shown
# T4 sequence: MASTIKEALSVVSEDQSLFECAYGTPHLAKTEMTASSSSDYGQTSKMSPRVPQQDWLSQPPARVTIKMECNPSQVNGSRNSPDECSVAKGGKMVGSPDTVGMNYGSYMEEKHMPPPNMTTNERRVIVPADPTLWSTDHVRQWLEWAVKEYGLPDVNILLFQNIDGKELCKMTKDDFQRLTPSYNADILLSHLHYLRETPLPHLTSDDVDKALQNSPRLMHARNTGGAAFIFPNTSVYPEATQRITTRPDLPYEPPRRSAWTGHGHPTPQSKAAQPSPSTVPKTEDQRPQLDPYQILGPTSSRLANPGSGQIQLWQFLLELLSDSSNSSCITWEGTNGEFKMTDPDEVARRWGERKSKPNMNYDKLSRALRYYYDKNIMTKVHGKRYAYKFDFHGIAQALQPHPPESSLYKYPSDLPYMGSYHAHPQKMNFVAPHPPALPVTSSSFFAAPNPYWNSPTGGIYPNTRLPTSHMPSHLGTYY
# Procedure, shortened: as §1
# [5] = molecular target: ELF1 (Homo sapiens, UniProt P32519 1-619); settings: protein: recombinant; tags: N-terminal GST; dsDNA, one strand shown
# Procedure, shortened: as §1
# [6] = molecular target: T5, EHF (Homo sapiens, UniProt Q9NZC4 1-300); settings: protein: recombinant; tags: N-terminal GST; dsDNA, one strand shown
# T5 sequence: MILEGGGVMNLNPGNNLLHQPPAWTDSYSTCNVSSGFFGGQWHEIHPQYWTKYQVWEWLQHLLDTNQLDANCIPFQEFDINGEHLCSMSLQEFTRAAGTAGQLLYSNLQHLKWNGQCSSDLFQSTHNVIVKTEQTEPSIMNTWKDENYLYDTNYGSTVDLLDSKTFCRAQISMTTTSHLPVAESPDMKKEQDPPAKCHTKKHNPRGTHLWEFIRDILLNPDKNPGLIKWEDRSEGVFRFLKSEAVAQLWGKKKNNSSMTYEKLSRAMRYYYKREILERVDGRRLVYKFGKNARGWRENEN
# Procedure, shortened: as §1
# [7] = molecular target: SPI1 (Homo sapiens, UniProt P17947 1-270); settings: protein: recombinant; tags: N-terminal GST; dsDNA, one strand shown
# Procedure, shortened: as §1
# [8] = molecular target: SPIB (Homo sapiens, UniProt Q01892 1-262); settings: protein: recombinant; tags: N-terminal GST; dsDNA, one strand shown
# Procedure, shortened: as §1
# [9] = molecular target: T6, ELK3 (Homo sapiens, UniProt P41970 1-407); settings: protein: recombinant; tags: N-terminal GST; dsDNA, one strand shown
# T6 sequence: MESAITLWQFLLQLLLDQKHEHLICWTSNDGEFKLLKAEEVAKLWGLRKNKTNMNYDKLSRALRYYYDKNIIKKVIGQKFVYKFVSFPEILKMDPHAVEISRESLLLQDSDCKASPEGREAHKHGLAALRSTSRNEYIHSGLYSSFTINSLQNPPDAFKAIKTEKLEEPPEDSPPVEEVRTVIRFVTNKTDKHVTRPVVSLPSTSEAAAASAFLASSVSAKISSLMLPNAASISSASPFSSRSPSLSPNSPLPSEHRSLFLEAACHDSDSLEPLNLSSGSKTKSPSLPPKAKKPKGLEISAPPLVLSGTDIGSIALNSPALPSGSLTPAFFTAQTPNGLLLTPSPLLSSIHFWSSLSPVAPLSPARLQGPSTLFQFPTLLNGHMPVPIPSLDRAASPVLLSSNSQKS
# Procedure, shortened: as §1
# [10] = molecular target: T7, FEV (Homo sapiens, UniProt Q99581 1-238); settings: protein: recombinant; tags: N-terminal GST; dsDNA, one strand shown
# T7 sequence: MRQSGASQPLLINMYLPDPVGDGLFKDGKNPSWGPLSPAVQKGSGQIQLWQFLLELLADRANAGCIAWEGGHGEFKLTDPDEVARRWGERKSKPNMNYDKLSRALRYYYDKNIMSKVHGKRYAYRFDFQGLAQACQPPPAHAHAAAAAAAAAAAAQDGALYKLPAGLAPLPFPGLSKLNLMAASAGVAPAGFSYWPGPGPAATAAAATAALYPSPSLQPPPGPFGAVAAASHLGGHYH
# Procedure, shortened: as §1
# [11] = molecular target: ETV5 (Homo sapiens, UniProt P41161 1-510); settings: protein: recombinant; tags: N-terminal GST; dsDNA, one strand shown
# Procedure, shortened: as §1
# [12] = molecular target: HSF1 (Homo sapiens, UniProt Q00613 1-529); settings: protein: recombinant; tags: N-terminal GST; chain copies: 3; dsDNA, one strand shown
# Procedure, shortened: as §1
# [13] = molecular target: T8, SPIC (Homo sapiens, UniProt Q8N5J4 1-248); settings: protein: recombinant; tags: N-terminal GST; dsDNA, one strand shown
# T8 sequence: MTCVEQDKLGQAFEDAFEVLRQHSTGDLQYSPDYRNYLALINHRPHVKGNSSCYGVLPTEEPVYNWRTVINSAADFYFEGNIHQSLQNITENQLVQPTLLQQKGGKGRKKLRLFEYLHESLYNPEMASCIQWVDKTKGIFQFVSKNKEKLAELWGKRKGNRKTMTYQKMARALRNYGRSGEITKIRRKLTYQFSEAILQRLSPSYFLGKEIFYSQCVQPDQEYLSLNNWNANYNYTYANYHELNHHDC
# Procedure, shortened: as §1
# [14] = molecular target: ELF4 (Homo sapiens, UniProt Q99607 1-663); settings: protein: recombinant; tags: N-terminal GST; dsDNA, one strand shown
# Procedure, shortened: as §1
# [15] = molecular target: T9, ELK4 (Homo sapiens, UniProt P28324-2 1-405); settings: protein: recombinant; tags: N-terminal GST; dsDNA, one strand shown
# T9 sequence: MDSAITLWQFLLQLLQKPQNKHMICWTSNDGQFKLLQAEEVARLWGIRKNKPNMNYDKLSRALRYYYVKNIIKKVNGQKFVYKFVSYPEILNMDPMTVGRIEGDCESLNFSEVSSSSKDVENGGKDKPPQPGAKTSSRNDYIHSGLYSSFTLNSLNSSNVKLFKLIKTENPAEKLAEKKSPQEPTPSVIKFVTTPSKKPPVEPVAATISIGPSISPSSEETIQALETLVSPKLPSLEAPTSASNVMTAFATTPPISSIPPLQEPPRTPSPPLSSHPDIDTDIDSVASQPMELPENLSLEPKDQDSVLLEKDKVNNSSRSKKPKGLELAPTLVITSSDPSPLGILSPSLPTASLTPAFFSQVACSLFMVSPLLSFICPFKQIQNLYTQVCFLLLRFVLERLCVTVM
# Procedure, shortened: as §1
# [16] = molecular target: T10, ETV2 (Homo sapiens, UniProt O00321 1-342); settings: protein: recombinant; tags: N-terminal GST; dsDNA, one strand shown
# T10 sequence: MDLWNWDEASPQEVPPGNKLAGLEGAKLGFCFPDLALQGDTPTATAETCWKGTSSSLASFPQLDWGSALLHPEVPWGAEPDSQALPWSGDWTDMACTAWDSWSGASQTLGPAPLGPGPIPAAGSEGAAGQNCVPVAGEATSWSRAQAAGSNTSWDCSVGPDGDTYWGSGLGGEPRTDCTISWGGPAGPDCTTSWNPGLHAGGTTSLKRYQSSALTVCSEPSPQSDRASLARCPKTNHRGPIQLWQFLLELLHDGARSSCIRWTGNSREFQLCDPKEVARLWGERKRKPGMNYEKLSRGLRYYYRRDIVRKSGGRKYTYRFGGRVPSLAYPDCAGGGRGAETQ
# Procedure, shortened: as §1
# [17] = molecular target: T11, ELF3 (Homo sapiens, UniProt P78545 1-371); settings: protein: recombinant; tags: N-terminal GST; dsDNA, one strand shown
# T11 sequence: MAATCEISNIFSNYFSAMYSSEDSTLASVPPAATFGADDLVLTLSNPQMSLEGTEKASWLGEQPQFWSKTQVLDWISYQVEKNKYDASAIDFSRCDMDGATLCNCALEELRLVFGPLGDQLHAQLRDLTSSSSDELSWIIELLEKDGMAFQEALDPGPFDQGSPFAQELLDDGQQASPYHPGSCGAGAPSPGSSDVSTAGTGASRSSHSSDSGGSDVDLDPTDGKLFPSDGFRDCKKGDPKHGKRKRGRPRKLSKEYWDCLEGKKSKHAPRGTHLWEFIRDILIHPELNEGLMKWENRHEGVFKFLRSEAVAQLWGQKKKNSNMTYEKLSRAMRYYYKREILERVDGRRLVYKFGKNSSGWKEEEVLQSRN
# Procedure, shortened: as §1
# [18] = molecular target: CRX (Homo sapiens, UniProt O43186 1-299); settings: protein: recombinant; tags: N-terminal GST; dsDNA, one strand shown
# Procedure, shortened: as §1
# [19] = molecular target: ETV1 (Homo sapiens, UniProt P50549 1-477); settings: protein: recombinant; tags: N-terminal GST; dsDNA, one strand shown
# Procedure, shortened: as §1
# Sequence of HSF1 (Q00613 whole entry): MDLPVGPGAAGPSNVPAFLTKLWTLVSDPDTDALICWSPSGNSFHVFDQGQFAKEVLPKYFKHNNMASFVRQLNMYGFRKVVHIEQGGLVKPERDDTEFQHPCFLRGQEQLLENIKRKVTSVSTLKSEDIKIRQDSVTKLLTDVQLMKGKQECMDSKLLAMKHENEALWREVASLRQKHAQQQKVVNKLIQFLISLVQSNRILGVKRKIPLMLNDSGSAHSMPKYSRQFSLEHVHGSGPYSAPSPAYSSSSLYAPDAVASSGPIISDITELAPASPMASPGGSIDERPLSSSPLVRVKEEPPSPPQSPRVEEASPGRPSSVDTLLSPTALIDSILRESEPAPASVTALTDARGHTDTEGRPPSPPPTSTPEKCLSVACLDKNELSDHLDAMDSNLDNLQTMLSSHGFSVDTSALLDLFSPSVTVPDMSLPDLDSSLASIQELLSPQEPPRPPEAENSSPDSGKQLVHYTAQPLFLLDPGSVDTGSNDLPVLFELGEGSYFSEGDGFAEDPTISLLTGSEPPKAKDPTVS
# Sequence of ETV5 (P41161 whole entry): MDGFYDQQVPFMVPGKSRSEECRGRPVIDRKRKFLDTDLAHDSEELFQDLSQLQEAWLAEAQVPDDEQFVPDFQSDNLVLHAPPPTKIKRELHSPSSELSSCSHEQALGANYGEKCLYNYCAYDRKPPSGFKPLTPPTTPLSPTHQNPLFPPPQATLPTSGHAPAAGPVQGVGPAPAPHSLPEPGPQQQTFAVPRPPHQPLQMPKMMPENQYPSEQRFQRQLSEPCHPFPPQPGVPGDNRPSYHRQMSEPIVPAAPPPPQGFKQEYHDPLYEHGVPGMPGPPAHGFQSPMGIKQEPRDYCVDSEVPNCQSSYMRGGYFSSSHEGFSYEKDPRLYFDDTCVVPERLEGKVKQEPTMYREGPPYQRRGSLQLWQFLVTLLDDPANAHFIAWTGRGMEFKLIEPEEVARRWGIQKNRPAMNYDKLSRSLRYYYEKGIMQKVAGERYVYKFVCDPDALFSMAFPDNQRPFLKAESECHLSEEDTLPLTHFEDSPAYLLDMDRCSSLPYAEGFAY
# Sequence of ELF1 (P32519 whole entry): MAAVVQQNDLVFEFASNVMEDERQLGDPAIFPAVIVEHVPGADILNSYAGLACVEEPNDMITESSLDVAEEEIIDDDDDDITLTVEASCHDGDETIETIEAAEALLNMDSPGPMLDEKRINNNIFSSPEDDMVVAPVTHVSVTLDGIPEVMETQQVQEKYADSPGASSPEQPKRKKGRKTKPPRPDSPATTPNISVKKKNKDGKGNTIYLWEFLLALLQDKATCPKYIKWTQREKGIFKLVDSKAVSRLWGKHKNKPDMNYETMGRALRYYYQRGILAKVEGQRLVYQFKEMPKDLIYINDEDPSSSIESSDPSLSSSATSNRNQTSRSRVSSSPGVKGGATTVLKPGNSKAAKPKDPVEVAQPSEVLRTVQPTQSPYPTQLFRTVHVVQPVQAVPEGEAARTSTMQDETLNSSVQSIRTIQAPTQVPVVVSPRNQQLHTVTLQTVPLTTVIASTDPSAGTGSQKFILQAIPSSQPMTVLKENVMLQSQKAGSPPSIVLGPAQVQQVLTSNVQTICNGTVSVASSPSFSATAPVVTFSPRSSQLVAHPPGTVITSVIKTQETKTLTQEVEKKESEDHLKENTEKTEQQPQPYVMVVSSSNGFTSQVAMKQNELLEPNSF
# Sequence of SPIB (Q01892 whole entry): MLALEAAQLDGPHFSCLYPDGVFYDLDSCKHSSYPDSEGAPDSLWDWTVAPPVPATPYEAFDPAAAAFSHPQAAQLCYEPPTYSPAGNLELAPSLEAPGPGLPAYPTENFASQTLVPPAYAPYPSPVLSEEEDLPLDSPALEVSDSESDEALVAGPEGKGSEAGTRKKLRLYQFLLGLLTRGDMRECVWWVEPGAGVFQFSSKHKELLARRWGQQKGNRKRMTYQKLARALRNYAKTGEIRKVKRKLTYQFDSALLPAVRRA
# Sequence of CRX (O43186 whole entry): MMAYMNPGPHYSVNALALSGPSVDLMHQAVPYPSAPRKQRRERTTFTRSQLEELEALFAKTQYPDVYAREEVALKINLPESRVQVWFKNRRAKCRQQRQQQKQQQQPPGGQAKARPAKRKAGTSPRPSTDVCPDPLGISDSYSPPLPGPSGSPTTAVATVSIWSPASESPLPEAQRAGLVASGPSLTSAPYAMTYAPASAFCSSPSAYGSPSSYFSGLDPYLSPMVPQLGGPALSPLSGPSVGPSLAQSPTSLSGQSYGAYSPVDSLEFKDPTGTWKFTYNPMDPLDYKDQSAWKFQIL
# Sequence of ELF4 (Q99607 whole entry): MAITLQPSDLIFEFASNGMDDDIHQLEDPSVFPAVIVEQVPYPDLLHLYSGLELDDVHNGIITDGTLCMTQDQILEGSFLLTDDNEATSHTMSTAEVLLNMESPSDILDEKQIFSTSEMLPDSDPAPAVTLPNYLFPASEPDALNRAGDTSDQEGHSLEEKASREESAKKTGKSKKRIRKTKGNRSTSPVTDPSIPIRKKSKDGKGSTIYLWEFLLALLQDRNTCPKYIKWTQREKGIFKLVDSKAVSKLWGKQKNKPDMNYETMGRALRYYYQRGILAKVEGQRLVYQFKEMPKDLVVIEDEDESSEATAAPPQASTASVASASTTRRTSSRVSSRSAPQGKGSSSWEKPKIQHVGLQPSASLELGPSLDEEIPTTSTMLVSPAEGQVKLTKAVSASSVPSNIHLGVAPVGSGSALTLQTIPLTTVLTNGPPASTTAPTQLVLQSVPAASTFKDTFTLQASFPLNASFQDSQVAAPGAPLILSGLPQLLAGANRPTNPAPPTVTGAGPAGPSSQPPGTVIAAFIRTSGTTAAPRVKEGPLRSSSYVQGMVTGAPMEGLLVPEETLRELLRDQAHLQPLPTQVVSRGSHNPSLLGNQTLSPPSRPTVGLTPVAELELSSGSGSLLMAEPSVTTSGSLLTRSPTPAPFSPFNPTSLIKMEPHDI
# Sequence of ETV1 (P50549 whole entry): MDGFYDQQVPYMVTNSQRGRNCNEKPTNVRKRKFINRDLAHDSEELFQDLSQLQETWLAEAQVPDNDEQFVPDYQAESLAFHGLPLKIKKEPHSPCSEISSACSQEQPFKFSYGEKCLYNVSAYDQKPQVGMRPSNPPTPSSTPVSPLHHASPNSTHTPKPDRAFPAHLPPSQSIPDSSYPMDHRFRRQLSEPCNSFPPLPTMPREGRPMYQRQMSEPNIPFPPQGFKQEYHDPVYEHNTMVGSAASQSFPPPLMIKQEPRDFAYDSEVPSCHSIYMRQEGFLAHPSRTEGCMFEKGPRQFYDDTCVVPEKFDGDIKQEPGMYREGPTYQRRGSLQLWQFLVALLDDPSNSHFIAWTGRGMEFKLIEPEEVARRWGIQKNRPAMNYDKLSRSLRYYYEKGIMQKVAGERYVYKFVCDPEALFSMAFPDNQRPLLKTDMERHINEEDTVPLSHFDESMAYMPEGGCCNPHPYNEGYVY
sequence,measurement,setting,value
AACTCT,binding signal,[1],"1.32 fold enrichment (6-mer frequency, TF over GST control)"
same,binding signal,[2],"1.37 fold enrichment (6-mer frequency, TF over GST control)"
same,binding signal,[3],"1.31 fold enrichment (6-mer frequency, TF over GST control)"
same,binding signal,[4],"1.33 fold enrichment (6-mer frequency, TF over GST control)"
same,binding signal,[5],"1.5 fold enrichment (6-mer frequency, TF over GST control)"
same,binding signal,[6],"1.33 fold enrichment (6-mer frequency, TF over GST control)"
same,binding signal,[7],"1.28 fold enrichment (6-mer frequency, TF over GST control)"
same,binding signal,[8],"1.28 fold enrichment (6-mer frequency, TF over GST control)"
same,binding signal,[9],"1.26 fold enrichment (6-mer frequency, TF over GST control)"
same,binding signal,[10],"1.31 fold enrichment (6-mer frequency, TF over GST control)"
same,binding signal,[11],"1.36 fold enrichment (6-mer frequency, TF over GST control)"
same,binding signal,[12],"1.4 fold enrichment (6-mer frequency, TF over GST control)"
same,binding signal,[13],"1.6 fold enrichment (6-mer frequency, TF over GST control)"
same,binding signal,[14],"1.36 fold enrichment (6-mer frequency, TF over GST control)"
same,binding signal,[15],"1.24 fold enrichment (6-mer frequency, TF over GST control)"
same,binding signal,[16],"1.24 fold enrichment (6-mer frequency, TF over GST control)"
same,binding signal,[17],"1.44 fold enrichment (6-mer frequency, TF over GST control)"
same,binding signal,[18],"1.37 fold enrichment (6-mer frequency, TF over GST control)"
same,binding signal,[19],"1.36 fold enrichment (6-mer frequency, TF over GST control)"

# Source: publication PMC7862700, “An all-to-all approach to the identification of sequence-specific readers for epigenetic DNA modifications on cytosine”
